Results on 40 molecules are retold here after PubChem BioAssay (NCI).

The structures appear in SMILES notation. Compounds without any hit were thinned out: in the full panel of roughly 83,000, 20% have a hit.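 For each line, cells grew in 96-well plates with the test compound present at a single concentration for 48 hours.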 Calls of active or inactive are those of the source. Rule for the calls: active = growth percent below 10; inactive = the rest.

In the test the test system is HL-60(TB) leukemia. Put plainly: NCI-60 one-dose screen, 48 h (100 = growth as untreated, 0 = no growth, -100 = all killed). The note with it: 10 µM unless noted.
Turning to `O=S(=O)(c1ccc(OCCO)cc1)c1ccc(OCCO)cc1`, the growth was -0.844% (active).
With `COc1cc(Cl)cc(-c2nn(-c3cccc(NC(=O)c4cc(C(F)(F)F)cc(C(F)(F)F)c4)c3)cc2-c2ccncc2)c1`, the growth is 84.3% (inactive).
In the case of `COc1cccc(-c2nn(-c3ccccc3)cc2-c2ccnc(NCCCNC(=O)c3cccc(C(F)(F)F)c3)c2)c1`, the growth was 7.43% (active).
With `CCN1CCN(c2nc(NCCCNc3ccnc4cc(Cl)ccc34)c3ccccc3n2)CC1` the figure was -51.4% (active); with `c1ccc(OCCC[P+](c2ccccc2)(c2ccccc2)c2ccccc2)cc1`, -57.3% (active); with `O=C(NCCO)C(F)(F)F`, 103% (inactive).
For the molecule `Nc1ccc(-n2c(=O)oc3ccc(Cl)cc3c2=O)c(Cl)c1`, the growth was -42.8% (active).
With `COc1ccc(/C=C/c2cc(N3CCOCC3)c3cc(F)c(F)cc3n2)cc1OC` the figure was -8.49% (active); with `COc1ccc(C(=O)Cn2cnc3c(Nc4cc(C(=O)Nc5ccc(N6CCN(CCO)CC6)cc5)ccc4C)ncnc32)cc1`, 83.6% (inactive); with `CN(C)c1ccc(-c2ccc(-c3ccc(C(=N)N)cn3)o2)cc1`, -67.3% (active).
With `COc1ccc(C(C(=O)O)c2ccc(OC)cc2)cc1` the figure was 97.9% (inactive).
Next, `COc1cc(C(C)(C)C)cc(OC)c1C(O)(c1c(OC)cc(C(C)(C)C)cc1OC)c1c(OC)cc(C(C)(C)C)cc1OC`: -63.7% (active); `O=C(O)/C=C/c1ccc2c(c1)CCC2`: 110% (inactive).
Turning to `CC(=O)/C(Br)=C/c1ccc(Br)o1`, the growth was -18.8% (active).
In the case of `CN(C)C(=O)c1cc2cnc(Nc3ccc(-c4csc5c(=O)cc(N6CCOCC6)oc45)cc3)nc2n1C1CCCC1`, the growth is -46.7% (active).
Next, `COc1ccc(/C=C2\N=C(c3ccccc3)N(C(=O)c3ccccc3O)NC2=O)cc1`: -10.5% (active).
Next, `C[C@@H]1NC(=O)[C@H](Cc2ccccc2)N(Cc2cccnc2)C1=O`: 103% (inactive); `Cc1cc2c(cc1C)N(C(=O)CCl)CC(=O)N2`: 8.25% (active); `CC(=O)OC1CC2CCC1(C)C2(C)C` (stereo not given): 103% (inactive).
In the case of `COc1ccc(C(c2cc(OC)c(OC)c(OC)c2)n2ccnc2)cc1O` (stereo not given), the growth is -35.9% (active).
As to `COc1ccccc1C(OC(C)=O)OC(C)=O`, the growth was 87% (inactive).
Regarding `Cc1sc2c(c1C)c(=O)nc1c(-c3nc(-c4ccccc4)cs3)n[nH]n12`, the growth was 94.1% (inactive).
Next, `CCN(C(=O)c1cc2ncccc2[nH]1)[C@H]1CCC[C@@H](NCc2cccc(F)c2)C1`: 130% (inactive).
Take `Cc1ccc2cccc(OC(=O)Nc3cccc(C(F)(F)F)c3)c2n1`: the growth was 67% (inactive).
For the molecule `C[C@@H]1C(=O)N(C[C@H](Cc2ccccc2)N(Cc2ccccc2)Cc2ccccc2)[C@]1(Cc1ccccc1)C(=O)OC(C)(C)C`, the growth was 62.9% (inactive).
With `Cc1cn(C2CCCCO2)c(=O)nc1NO` (stereo not given) the figure was 102% (inactive).
Next, `Cc1cc2c(c(C)c1Cl)C(=O)/C(=C/c1ccc(O)c(O)c1)O2`: 108% (inactive); `COc1ccc(-c2cc(-c3ccc(Nc4nc(Nc5ccccc5)nc(Nc5ccc(Cl)cc5)n4)cc3)nc(N)n2)cc1`: 101% (inactive); `COc1ccc2nc(NC(=O)c3cccnc3Nc3ccc(S(N)(=O)=O)cc3)sc2c1`: 54.5% (inactive).
Consider `Cn1ccnc1C(=O)/C=C/c1ccc(CC(=O)Nc2ccc(S(F)(F)(F)(F)F)cc2)cc1`, for which the growth is -11.5% (active).
Take `COc1ccc2c(c1OC)O/C(=C\c1ncc([N+](=O)[O-])n1C)C2=O`: the growth is -7.92% (active).
With `NC(CCC(=O)NC(CS)C(=O)NCC(=O)O)C(=O)O` (stereo not given) the figure was 73.1% (inactive); with `COc1cc2c(cc1OC)-c1ccc3cc4c(cc3c1N(CCCN(C)C)C2)OCO4`, 30.4% (inactive); with `CCCCOc1ccc(/C(C)=N/Nc2cc(C)nc3ccc(Br)cc23)cc1`, 78.5% (inactive).
Next, `CN(C)c1ccc(/C=N\Nc2cc(=O)[nH]c3ccc(Cl)cc23)cc1`: 98.2% (inactive).
Next, `Nn1c(SCC(=O)Nc2cc(Cl)c(Cl)cc2Cl)nnc1-c1cc(F)c(Cl)cc1Cl`: 92% (inactive); `O=C(N/N=C/[C@H](O)[C@@H](O)[C@@H](O)[C@H](O)CO)c1ccc(NC(=O)c2cccnc2)cc1`: 101% (inactive).
On to `C=C1C(=O)O[C@H]2[C@H]1CC/C(Cn1cc(CCC)nn1)=C\CC[C@@]1(C)O[C@@H]21`, for which the growth was -13.9% (active).
For `CCCCCCN1CCN(Cc2ccc(N(CC)CC)cc2)C(=O)C1=O`, the growth was -19.1% (active).
As for `CCCCN(CC)CCCCCCCCCCN1CCCc2cc(OC)ccc21`, the growth is -54% (active).
